Among the data in PubChem BioAssay are composite z-score, composite Z-score and z-score values, retold here.

For one experiment, the target named is Albumin (Bos taurus) (UniProt P02769). In words: bovine serum albumin binders on microarray, profiling panel, artefact control for SMM control protein annotation, biochemical, small-molecule microarray, Alexa647 label, 635/667 nm fluorescence (AID 1118).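 Note: score merges 667 nm emission intensity and signal-to-noise per printed compound spot.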 The conditions noted are these: BSA-A647 binding, fluorescence 635 nm, higher = more signal.
Albumin (Bos taurus), sequence (P02769 whole entry, looked up): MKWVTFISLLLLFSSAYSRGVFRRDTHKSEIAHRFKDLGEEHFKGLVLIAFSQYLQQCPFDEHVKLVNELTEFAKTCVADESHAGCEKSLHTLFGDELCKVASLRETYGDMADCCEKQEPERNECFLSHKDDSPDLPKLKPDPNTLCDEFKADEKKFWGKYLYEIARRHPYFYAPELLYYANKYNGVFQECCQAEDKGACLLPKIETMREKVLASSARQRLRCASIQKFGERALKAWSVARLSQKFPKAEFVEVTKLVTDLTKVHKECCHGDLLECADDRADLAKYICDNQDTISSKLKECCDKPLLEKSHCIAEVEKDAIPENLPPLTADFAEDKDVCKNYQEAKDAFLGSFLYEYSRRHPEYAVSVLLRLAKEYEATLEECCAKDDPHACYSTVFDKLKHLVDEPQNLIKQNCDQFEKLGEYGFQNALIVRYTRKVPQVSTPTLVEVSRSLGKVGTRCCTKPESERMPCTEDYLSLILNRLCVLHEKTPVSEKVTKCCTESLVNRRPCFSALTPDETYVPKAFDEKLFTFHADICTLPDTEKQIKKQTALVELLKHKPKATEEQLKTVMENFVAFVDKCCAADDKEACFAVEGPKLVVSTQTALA
Experiment [1] is described as follows: small-molecule microarray binders of probe aXIP, primary screen, biochemical, NeuroSMM set, 635/667 nm fluorescence (AID 1119).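 Note: probe is the protein aXip251-270 applied at 1 µg/mL to compound-printed slides; binding of probe to printed compounds measured as 667 nm fluorescence plus signal to noise.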 The conditions noted are these: higher = more signal, called active from +8 up or from −8 down.
The nature of experiment [2]: small-molecule binders of probe aNOTCH3, primary screen, biochemical, small-molecule microarray, 635/667 nm fluorescence (AID 1120).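 Note: probe is a biotin-tagged antibody raised against NOTCH3 rather than NOTCH3 protein; score merges spot fluorescence near 667 nm with spot signal to noise.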 The conditions noted are these: higher = more signal.
Experiment [3] is described as follows: small-molecule binders of probe aNOTCH2, primary screen, biochemical, small-molecule microarray, 635/667 nm fluorescence (AID 1121).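 Note: score merges feature fluorescence read at 667 nm with its signal to noise.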 The conditions noted are these: higher = more signal.
Experiment [4] concerns the target Carbonic anhydrase 2 (Homo sapiens) (UniProt P00918). The experiment can be described thus: CAII small-molecule binders, profiling panel, biochemical, small-molecule microarray, Alexa647-labelled CAII (AID 1122). The conditions noted are these: CAII-A647 binding fluorescence, higher = more signal.
Experiment [5] can be described thus: COS7 lysate on small-molecule microarray, probe aHis, 635 nm (AID 1123).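 Note: z-score combines 667nm fluorescence intensity with signal-to-noise per printed compound spot.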 The conditions noted are these: COS7 cell lysate, fluorescence, higher = more signal.
The nature of experiment [6]: compound binding in COS7 lysate, probe aLAP1, primary screen, cell lysate, small-molecule microarray (AID 1124).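 Note: lysate comes from COS7 cells expressing LAP1 and is applied at 0.3 µg/mL; score merges spot fluorescence near 667 nm with signal-to-noise over triplicate slides.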 The conditions noted are these: probe aLAP1, fluorescence, higher = more signal.
In the next experiment the test system is Sam68 (KHDRBS1). In words: Sam68 small-molecule binders, primary screen, biochemical, small-molecule microarray, 635 nm fluorescence (AID 1125).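 Note: score merges 667 nm channel intensity with signal to noise over triplicate slides.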 The conditions noted are these: small-molecule microarray binding, higher = more signal.
Experiment [7] concerns Chordin-like protein 2 (CHRDL2). In words: CHRDL2 small-molecule binders, primary screen, biochemical, small-molecule microarray, 635 nm fluorescence (AID 1126).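 Note: printed compound slides probed with Chrdl2 protein at 4 µg/mL for 1 h at 4 C; score merges 667 nm emission intensity with signal to noise over three replicate slides.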 The conditions noted are these: small-molecule microarray binding, fluorescence 635 nm; higher = more signal.
Experiment [8] deals with Concanavalin-A (Canavalia ensiformis) (UniProt P02866). The experiment can be described thus: ConA small-molecule binders, primary screen, artefact control for SMM control protein annotation, biochemical, small-molecule microarray, Alexa647 label, 635 nm (AID 1127).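 Note: z combines 667 nm emission intensity with signal-to-noise across three replicate slides.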 The conditions noted are these: ConA-A647 binding fluorescence, higher = more signal.
Concanavalin-A (Canavalia ensiformis), sequence (P02866 whole entry, looked up): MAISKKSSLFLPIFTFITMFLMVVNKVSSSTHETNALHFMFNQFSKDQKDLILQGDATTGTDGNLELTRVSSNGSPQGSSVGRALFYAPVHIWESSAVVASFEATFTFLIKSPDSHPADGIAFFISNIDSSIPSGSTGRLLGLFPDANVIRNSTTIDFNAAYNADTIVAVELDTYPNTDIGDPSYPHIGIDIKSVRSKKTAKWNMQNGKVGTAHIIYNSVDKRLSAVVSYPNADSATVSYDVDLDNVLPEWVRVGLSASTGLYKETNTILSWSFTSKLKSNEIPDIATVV
Experiment [9] in a line: anti-His antibody binders, primary screen, artefact control for SMM control protein annotation, biochemical, small-molecule microarray, 635 nm fluorescence (AID 1128).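 Note: score merges feature fluorescence with signal-to-noise for each printed compound spot.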 The conditions noted are these: anti-His Alexa647 antibody binding, higher = more signal.
Experiment [10] concerns Human papillomavirus type 1a E7 protein (residues 1-88). The experiment can be described thus: HPV1a E7 small-molecule binders, primary screen, biochemical, small-molecule microarray, residues 1-88, 635 nm (AID 1129). The conditions noted are these: small-molecule microarray binding, fluorescence 635 nm; higher = more signal.
The target of experiment [11] is Focal adhesion kinase 1 (Homo sapiens) (UniProt Q05397). The experiment can be described thus: small-molecule microarray binders of FAK, primary screen, biochemical, 635/667 nm fluorescence, BSA, DTT (AID 1130).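 Note: composite of spot emission at 667 nm and signal to noise over triplicate slides.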 The conditions noted are these: PTK2 binding, 635 nm fluorescence, higher = more signal.
Focal adhesion kinase 1 (Homo sapiens), sequence (Q05397 whole entry, looked up): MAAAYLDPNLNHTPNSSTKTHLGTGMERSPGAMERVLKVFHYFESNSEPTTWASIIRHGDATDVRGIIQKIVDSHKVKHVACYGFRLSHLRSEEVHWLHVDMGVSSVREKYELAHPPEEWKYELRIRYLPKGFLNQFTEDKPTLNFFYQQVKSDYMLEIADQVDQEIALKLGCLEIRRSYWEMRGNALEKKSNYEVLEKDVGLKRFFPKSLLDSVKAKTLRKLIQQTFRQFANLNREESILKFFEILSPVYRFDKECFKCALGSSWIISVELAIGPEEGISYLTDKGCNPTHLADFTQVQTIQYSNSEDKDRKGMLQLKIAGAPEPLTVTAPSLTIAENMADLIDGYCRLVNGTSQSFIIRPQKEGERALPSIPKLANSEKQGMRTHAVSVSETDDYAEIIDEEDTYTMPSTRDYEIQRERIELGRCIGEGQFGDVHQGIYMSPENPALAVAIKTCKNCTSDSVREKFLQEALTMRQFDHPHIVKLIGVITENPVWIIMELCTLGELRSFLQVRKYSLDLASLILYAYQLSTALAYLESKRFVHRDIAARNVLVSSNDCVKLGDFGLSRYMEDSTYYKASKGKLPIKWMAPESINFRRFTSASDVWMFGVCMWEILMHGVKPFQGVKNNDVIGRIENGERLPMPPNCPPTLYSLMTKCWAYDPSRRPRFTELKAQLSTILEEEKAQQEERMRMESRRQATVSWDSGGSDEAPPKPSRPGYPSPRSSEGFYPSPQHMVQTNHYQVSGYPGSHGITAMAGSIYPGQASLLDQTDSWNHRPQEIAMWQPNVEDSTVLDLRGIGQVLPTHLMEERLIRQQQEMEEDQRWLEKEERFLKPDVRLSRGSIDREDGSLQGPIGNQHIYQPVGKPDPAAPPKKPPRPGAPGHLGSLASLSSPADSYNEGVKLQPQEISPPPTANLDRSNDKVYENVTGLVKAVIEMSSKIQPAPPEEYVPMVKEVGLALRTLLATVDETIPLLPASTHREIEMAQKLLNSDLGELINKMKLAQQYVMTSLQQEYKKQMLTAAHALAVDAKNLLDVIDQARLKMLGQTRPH
Experiment [12] relates to Fibrinogen (Alexa647-labelled). In words: fibrinogen binders on compound microarrays, profiling panel, artefact control for SMM control-protein annotation, biochemical, small-molecule microarray, 635/667 nm fluorescence (AID 1131).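 Note: z-score merges 667 nm fluorescence with per-spot signal-to-noise over triplicate slides.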 The conditions noted are these: fibrinogen-A647 binding fluorescence, higher = more signal.
For experiment [13], the target named is Follistatin (Homo sapiens) (UniProt P19883). The experiment can be described thus: follistatin binders on small-molecule microarrays, primary screen, biochemical, small-molecule microarray, 635/667 nm fluorescence (AID 1132). The conditions noted are these: FST binding, 635 nm fluorescence, higher = more signal.
Follistatin (Homo sapiens), sequence (P19883 whole entry, looked up): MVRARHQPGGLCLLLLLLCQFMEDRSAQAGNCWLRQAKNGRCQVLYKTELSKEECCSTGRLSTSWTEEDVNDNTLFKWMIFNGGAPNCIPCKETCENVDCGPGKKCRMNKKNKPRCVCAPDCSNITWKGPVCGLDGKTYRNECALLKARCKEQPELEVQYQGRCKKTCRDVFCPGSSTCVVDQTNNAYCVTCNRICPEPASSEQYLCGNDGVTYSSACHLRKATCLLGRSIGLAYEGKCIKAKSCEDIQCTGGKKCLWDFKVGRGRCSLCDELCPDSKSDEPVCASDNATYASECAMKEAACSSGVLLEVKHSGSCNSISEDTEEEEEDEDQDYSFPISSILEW
Experiment [14] concerns the target Fibroblast growth factor 2 (Homo sapiens) (UniProt P09038). In words: FGF2 binders on small-molecule microarrays, primary screen, biochemical, small-molecule microarray, 635/667 nm fluorescence (AID 1133). The conditions noted are these: small-molecule microarray binding, FGF2, fluorescence 635/667; higher = more signal.
Experiment [15] can be described thus: mitochondrial membrane potential change in A549 cells, profiling panel, cell-based, JC-1 fluorescence, basal, 24 h, 100 nL (AID 1138).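 Note: A549 lung adenocarcinoma cells under basal conditions with no added stimulus; test concentration not given here.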 The conditions noted are these: higher = more signal.
Another experiment deals with Lefty1. The experiment can be described thus: Lefty1 binders on small-molecule microarrays, primary screen, biochemical, small-molecule microarray, 635/667 nm fluorescence (AID 1139). The conditions noted are these: small-molecule microarray binding, fluorescence 635/667; higher = more signal.
The test system of experiment [16] is wheat germ agglutinin (Triticum aestivum), Alexa647-labelled. The experiment can be described thus: wheat germ agglutinin binders on compound microarrays, profiling panel, artefact control for SMM control-protein annotation, biochemical, small-molecule microarray, 635/667 nm fluorescence (AID 1140).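 Note: score merges 667 nm feature emission with signal to noise over triplicate slides.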 The conditions noted are these: WGA-A647 binding, 635 nm fluorescence, higher = more signal.

The target of experiment [17] is Luciferin 4-monooxygenase (Photinus pyralis) (UniProt P08659). The experiment can be described thus: firefly luciferase enzyme inhibitors, primary screen, biochemical, luminescence, purified enzyme, 2006 set (AID 1141).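 Note: cell-free assay with purified firefly luciferase at 100 ng per well in PBS; test concentration not given here.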 The conditions noted are these: SteadyGlo luminescence, 30 min, higher = more signal, called active from +8 up or from −8 down.
Luciferin 4-monooxygenase (Photinus pyralis), sequence (P08659 whole entry, looked up): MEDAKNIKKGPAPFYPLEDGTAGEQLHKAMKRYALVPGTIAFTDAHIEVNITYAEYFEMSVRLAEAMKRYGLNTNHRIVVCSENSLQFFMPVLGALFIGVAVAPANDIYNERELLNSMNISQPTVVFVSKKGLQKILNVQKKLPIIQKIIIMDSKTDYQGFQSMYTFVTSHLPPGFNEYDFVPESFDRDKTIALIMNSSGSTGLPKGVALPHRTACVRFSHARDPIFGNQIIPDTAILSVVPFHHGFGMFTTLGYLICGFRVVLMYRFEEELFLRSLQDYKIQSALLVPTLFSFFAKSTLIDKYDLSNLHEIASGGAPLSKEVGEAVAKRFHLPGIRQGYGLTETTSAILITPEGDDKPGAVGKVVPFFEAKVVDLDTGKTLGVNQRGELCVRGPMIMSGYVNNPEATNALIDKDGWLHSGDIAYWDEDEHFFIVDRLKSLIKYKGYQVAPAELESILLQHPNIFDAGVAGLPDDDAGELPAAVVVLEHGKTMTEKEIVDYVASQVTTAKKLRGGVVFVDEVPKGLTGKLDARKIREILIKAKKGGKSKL

Calls of active or inactive are those of the source.

Fibroblast growth factor 2 (Homo sapiens), sequence (P09038 whole entry, looked up): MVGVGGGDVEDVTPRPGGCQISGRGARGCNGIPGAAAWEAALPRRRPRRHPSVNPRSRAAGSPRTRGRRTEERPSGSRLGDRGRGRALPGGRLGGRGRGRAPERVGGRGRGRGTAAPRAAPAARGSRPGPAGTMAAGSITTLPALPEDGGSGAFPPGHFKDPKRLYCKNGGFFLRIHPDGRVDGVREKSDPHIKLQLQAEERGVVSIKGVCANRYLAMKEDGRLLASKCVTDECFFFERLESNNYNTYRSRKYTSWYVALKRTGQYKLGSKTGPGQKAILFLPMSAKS

On to `Cc1cc(C)c(C(O)C2C=CC3C(=O)N(c4ccccc4)C(=O)C3N2Nc2ccccc2F)c(C)c1` (stereo not given), for which the composite z-score in the experiment with Albumin (Bos taurus) worked out at 0.553; in experiment [2], 0.0602; in experiment [3], 0.0278; in experiment [4], 0.365; in experiment [5], 1.08; in experiment [6], 0.725. In addition, the composite z-score in the experiment on Sam68 (KHDRBS1) is -0.186; in experiment [7], 0.0036; in [8], 0.511; in experiment [9] it was 1.29; in [10], -0.103; in [11], 0.39. Further, the composite z-score in experiment [12] is 0.859; in experiment [13], 0.0286; in experiment [14], -0.435; in the experiment with Lefty1, -0.589; in [16] it was 0.403. For the same molecule, the composite Z-score in [1] is 0.224 (inactive). Also, the results for the z-score in [15] and in experiment [17] were -0.909 and -0.746 (inactive), respectively.

Regarding `COc1ccc([Si](C)(C)[C@@H]2[C@@H](CCO)O[C@]3(C(=O)N(Cc4cccc(NC(=O)[C@H](C)O)c4)c4ccccc43)[C@H]2C)cc1`, the composite z-score is 0.6 in the experiment with Albumin (Bos taurus); -0.147 in [2]; -0.0984 in experiment [3]; 0.51 in [4]; 1.61 in experiment [5]; 0.523 in [6]. The composite z-score is 1.31 in the experiment with Sam68 (KHDRBS1); -0.083 in experiment [7]; 1.01 in experiment [8]; 1.76 in [9]; 1.2 in experiment [10]; 0.642 in experiment [11]. In addition, the composite z-score in [12] was 0.694; in experiment [13] it was 0.393; in experiment [14], 0.957; in the experiment with Lefty1, 0.486; in experiment [16] it was 0.743. The composite Z-score in experiment [1] was 0.234 (inactive). The z-score in [15] is -1.52; in [17] it was -0.355 (inactive).

In the case of `CCCNC(=O)[C@@]1(Sc2ccc(C)cc2)CC(=O)N(C2Cc3ccccc3C2)[C@@H]1c1ccc(CO)cc1I`, the composite z-score is -0.533 in the experiment with Albumin (Bos taurus); 0.606 in experiment [2]; -0.0186 in experiment [3]; 0.427 in experiment [4]; 0.807 in experiment [5]; 0.702 in experiment [6]. The composite z-score with Sam68 (KHDRBS1) is 0.95; in experiment [7], 0.378; in experiment [8] it was -0.162; in experiment [9], 1.59; in experiment [10], 0.255; in experiment [11] it was 0.371. The composite z-score in experiment [12] was 0.34; in [13], 1.01; in experiment [14], -0.209; with Lefty1, 0.489; in experiment [16], 0.157. Moreover, in [1], the composite Z-score was -0.0764 (inactive). Further, the values for the z-score in [15] and in [17] were 1.87 and -0.767 (inactive), respectively.

As to `COCCOC(=O)N1C(=O)[C@@]2(c3cc(C#CC4(O)CCCCCC4)ccc31)[C@H](C(=O)N1CCc3cc(OC)c(OC)cc3C1)[C@H]1C(=O)O[C@H](c3ccccc3)[C@H](c3ccccc3)N1[C@@H]2c1ccc(OCCO)cc1`, the composite z-score was 0.121 with Albumin (Bos taurus); -0.021 in [2]; -0.0617 in experiment [3]; 0.515 in experiment [4]; 0.535 in [5]; 0.272 in [6]. The composite z-score in the experiment on Sam68 (KHDRBS1) was determined as 1.31; in experiment [7], 0.666; in [8], 1.12; in [9] it was 0.244; in experiment [10], 0.867; in [11], 1.06. Further, the composite z-score was 0.682 in experiment [12]; 1.29 in [13]; 1.32 in [14]; 1.23 in the experiment on Lefty1; 0.475 in experiment [16]. The composite Z-score in experiment [1] was 0.28 (inactive). For the same molecule, the figures for the z-score in [15] and in experiment [17] were -1.11 and -1.07 (inactive), respectively.

`COC(=O)[C@@H]1N=C(c2ccc(OCCCO)cc2)O[C@@H]1c1ccccc1`: the composite z-score is 0.258 with Albumin (Bos taurus); -0.206 in [2]; -0.104 in [3]; 0.7 in experiment [4]; 0.387 in experiment [5]; -0.342 in [6]. Moreover, the composite z-score in the experiment with Sam68 (KHDRBS1) is -0.826; in experiment [7], -1.89; in experiment [8] it was -0.324; in experiment [9] it was 1.33; in experiment [10], -0.314; in experiment [11] it was -0.137. Besides, the composite z-score in experiment [12] is -0.887; in experiment [13], -1.36; in experiment [14], -0.837; in the experiment with Lefty1 it was -0.447; in [16], -0.0306. Moreover, the composite Z-score in experiment [1] is 0.536 (inactive). Moreover, the z-score is 0.135 in [15] and -13.4 (active) in experiment [17].
